# Where two headings read alike, the source gives them in different places.
# Tests used:
# Design in all cases: species or system human, MV4-11 + K-562 + COLO205 + SK-N-BE2 + OVCAR-8
# [1] = tested on: CSNK1D; conditions: read-out: apparent Kd, compound concentrations: 100 nM and 1000 nM (sheet 'Samples'), n = 1
# [2] = tested on: CSNK1E; conditions: read-out: apparent Kd; compound concentrations: 100 nM and 1000 nM (sheet 'Samples'), CATDS: 0.24800542383641; n = 1
# [3] = tested on: MAPK14; conditions: read-out: apparent Kd, compound concentrations: 100 nM and 1000 nM (sheet 'Samples'), n = 1
# [4] = tested on: MAPKAPK2; conditions: read-out: apparent Kd, compound concentrations: 100 nM and 1000 nM (sheet 'Samples'), n = 1
# [5] = tested on: GAK; conditions: read-out: apparent Kd; compound concentrations: 100 nM and 1000 nM (sheet 'Samples'), CATDS: 0.103213597019934; n = 1
# [6] = tested on: GSK3B; conditions: read-out: apparent Kd, compound concentrations: 100 nM and 1000 nM (sheet 'Samples'), n = 1
# [7] = tested on: MAPK10; conditions: read-out: apparent Kd; compound concentrations: 100 nM and 1000 nM (sheet 'Samples'), CATDS: 9.6929032938047402E-2; n = 1
# [8] = tested on: MAPK9; conditions: read-out: apparent Kd; compound concentrations: 100 nM and 1000 nM (sheet 'Samples'), CATDS: 0.22651523139433999; n = 1
# [9] = tested on: NLK; conditions: read-out: apparent Kd, n = 1
# [10] = tested on: PIK3CA; conditions: read-out: apparent Kd, n = 1
# [11] = tested on: PRKD2; conditions: read-out: apparent Kd; compound concentrations: 100 nM and 1000 nM (sheet 'Samples'), CATDS: 7.4575323464079593E-2; n = 1
# [12] = tested on: PRKD3; conditions: read-out: apparent Kd; compound concentrations: 100 nM and 1000 nM (sheet 'Samples'), CATDS: 5.9438089075158997E-2; n = 1
# [13] = tested on: RET; conditions: read-out: apparent Kd, n = 1
# [14] = tested on: DCTPP1; conditions: read-out: apparent Kd, n = 1
# [15] = tested on: T1, DJA1; conditions: read-out: apparent Kd; compound concentrations: 100 nM and 1000 nM (sheet 'Samples'), CATDS: 8.5163737412021906E-2; n = 1
# T1 construct: gene DNAJA1
# [16] = tested on: GSK3A; conditions: read-out: apparent Kd; compound concentrations: 100 nM and 1000 nM (sheet 'Samples'), CATDS: 0.120025904024986; n = 1
# [17] = tested on: PRKCA; conditions: read-out: apparent Kd; compound concentrations: 100 nM and 1000 nM (sheet 'Samples'), CATDS: 0.251821387342202; n = 1
# [18] = tested on: PRKCB; conditions: read-out: apparent Kd; compound concentrations: 100 nM and 1000 nM (sheet 'Samples'), CATDS: 0.103783943133635; n = 1
# [19] = tested on: PRKCD; conditions: read-out: apparent Kd; compound concentrations: 100 nM and 1000 nM (sheet 'Samples'), CATDS: 0.10441574318923801; n = 1
# [20] = tested on: PRKCQ; conditions: read-out: apparent Kd; compound concentrations: 100 nM and 1000 nM (sheet 'Samples'), CATDS: 8.12008674931885E-2; n = 1
# [21] = tested on: RPS6KA6; conditions: read-out: apparent Kd; compound concentrations: 100 nM and 1000 nM (sheet 'Samples'), CATDS: 0.17427412228003; n = 1
# [22] = tested on: CSNK2A1;CSNK2A3; conditions: read-out: apparent Kd, compound concentrations: 100 nM and 1000 nM (sheet 'Samples'), n = 1
# [23] = tested on: CSNK2A2; conditions: read-out: apparent Kd, compound concentrations: 100 nM and 1000 nM (sheet 'Samples'), n = 1
# [24] = tested on: FLT3; conditions: read-out: apparent Kd; compound concentrations: 100 nM and 1000 nM (sheet 'Samples'), CATDS: 0.44201063534771401; n = 1
# [25] = tested on: PRKAA2; conditions: read-out: apparent Kd; compound concentrations: 100 nM and 1000 nM (sheet 'Samples'), CATDS: 0.28519609584928202; n = 1
# [26] = tested on: PDXK; conditions: read-out: apparent Kd; compound concentrations:100 nM and 1000 nM (sheet 'Samples'); n = 1
# [27] = tested on: PIK3C3; conditions: read-out: apparent Kd; compound concentrations:100 nM and 1000 nM (sheet 'Samples'); n = 1
# [28] = tested on: PIK3CB; conditions: read-out: apparent Kd; compound concentrations:100 nM and 1000 nM (sheet 'Samples'); n = 1
# [29] = tested on: PIK3CD; conditions: read-out: apparent Kd; compound concentrations:100 nM and 1000 nM (sheet 'Samples'); n = 1
# [30] = tested on: DDR1; conditions: read-out: apparent Kd; compound concentrations:100 nM and 1000 nM (sheet 'Samples'); n = 1
# [31] = tested on: JAK2; conditions: read-out: apparent Kd; compound concentrations:100 nM and 1000 nM (sheet 'Samples'); n = 1
# [32] = compound concentrations:100 nM and 1000 nM (sheet 'Samples')
smiles,measurement,setting,value
Cc1nccc(-c2c(-c3ccc(F)cc3)ncn2CCCN2CCOCC2)n1.Cl [SB-282975-A],potency estimated from few doses,[1]; CATDS: 0.65749239951041605,74.7 nM
same,potency estimated from few doses,[2],505 nM
same,potency estimated from few doses,[3]; CATDS: 0.18964189775036899,1100 nM
same,potency estimated from few doses,[4]; CATDS: 0.19328139808162401,1030 nM
Cc1ccc2c(-c3ccnc(Nc4cccc(C(F)(F)F)c4)n3)c(-c3ccccc3)nn2n1 [GW829906X],potency estimated from few doses,[1]; CATDS: 6.2224670805274301E-2,2130 nM
same,potency estimated from few doses,[5],606 nM
same,potency estimated from few doses,[6]; CATDS: 7.0776673864894807E-2,1440 nM
same,potency estimated from few doses,[7],688 nM
same,potency estimated from few doses,[3]; CATDS: 8.8284377097412201E-2,839 nM
same,potency estimated from few doses,[8],165 nM
same,potency estimated from few doses,[4]; CATDS: 6.8776353647753294E-2,1560 nM
same,potency estimated from few doses,"[9]; compound concentrations: 100 nM and 1000 nM (sheet 'Samples'), CATDS: 6.7080565702130196E-2",1680 nM
same,potency estimated from few doses,"[10]; compound concentrations: 100 nM and 1000 nM (sheet 'Samples'), CATDS: 0.21860301841360499",174 nM
same,potency estimated from few doses,[11],1250 nM
same,potency estimated from few doses,[12],2500 nM
same,potency estimated from few doses,"[13]; compound concentrations: 100 nM and 1000 nM (sheet 'Samples'), CATDS: 7.2475765263367006E-2",1350 nM
Cn1cc(C2=C(c3cn(CCCCN)c4ccccc34)C(=O)NC2=O)c2ccccc21 [RO0317888-000],potency estimated from few doses,"[14]; compound concentrations: 100 nM and 1000 nM (sheet 'Samples'), CATDS: 8.2242786873404694E-2",1870 nM
same,potency estimated from few doses,[15],1670 nM
same,potency estimated from few doses,[16],700 nM
same,potency estimated from few doses,[6]; CATDS: 0.13279399425104901,570 nM
same,potency estimated from few doses,[17],200 nM
same,potency estimated from few doses,[18],970 nM
same,potency estimated from few doses,[19],956 nM
same,potency estimated from few doses,[20],1960 nM
same,potency estimated from few doses,[21],351 nM
COc1ccc(CCNC2=NC(=O)/C(=C/c3ccc4ncccc4c3)S2)cc1 [RO4498476-000],potency estimated from few doses,[22]; CATDS: 0.299531148324096,1610 nM
same,potency estimated from few doses,[23]; CATDS: 0.294198980295866,1680 nM
same,potency estimated from few doses,[24],756 nM
CC1=C(C(=O)Nc2ccc3[nH]ncc3c2)C(c2ccc(F)cc2)NC(=O)N1 (stereo not shown) [GSK180736A],potency estimated from few doses,[22]; CATDS: 0.33639720251881999,978 nM
same,potency estimated from few doses,[23]; CATDS: 0.39667360391151801,718 nM
same,potency estimated from few doses,[25],1410 nM
O=c1cc(N2CCOCC2)nc2n(Cc3cccc(Cl)c3Cl)c(C3CC3)nn12 [GSK2358994A],potency estimated from few doses,[14]; [32],1200 nM
same,potency estimated from few doses,[9]; [32],2260 nM
same,potency estimated from few doses,[26],1950 nM
same,potency estimated from few doses,[27],9.02 nM
same,potency estimated from few doses,[28],3.64 nM
same,potency estimated from few doses,[29],14.2 nM
CN1CCN(CCNc2nc3cc(Oc4ccc(NC(=O)Nc5cc(C(F)(F)F)ccc5F)cc4)ccc3[nH]2)CC1.CN1CCN(CCNc2nc3cc(Oc4ccc(NC(=O)Nc5cc(C(F)(F)F)ccc5F)cc4)ccc3[nH]2)CC1.Cl.Cl [GW768504A],potency estimated from few doses,[30],584 nM
same,potency estimated from few doses,[31],634 nM
same,potency estimated from few doses,[10]; [32],230 nM
same,potency estimated from few doses,[29],97.4 nM
same,potency estimated from few doses,[13]; [32],1080 nM
COc1cccc(-n2ncc3c(N/N=C/c4ccc(C)cc4)ncnc32)c1 [GW829877X],potency estimated from few doses,[23]; CATDS: 1,1940 nM

# Reference: paper PMC11062922 (Nature Chemical Biology, 2023)
